In PubChem BioAssay (NCI):
About 79,000 compounds went through this panel and 15% of them were active in at least one assay; those are over-represented in the sample as a whole. Values without a mark were called inactive. Calls of active or inactive are those of the source. Cut-off read from the data, not from the text of the source: active = growth inhibition above about 70%; inactive = the rest.

Experiment: NCI Yeast Anticancer Drug Screen. Data for the mlh1 rad18 strain (AID 175)
Conditions: S. cerevisiae mlh1 rad18 strain growth inhibition, stronger effect = higher value
Method: Growth inhibition of yeast strains with defined genetic alterations is measured as a screen for potential anti-cancer activity. Selected strains with alterations in DNA damage repair or cell cycle control were exposed to compounds and growth inhibition was measured relative to vehicle treated controls. The strain used in this assay is mlh1 rad18

[1] = at 5.0 µM (retest, dose inferred, filed as 0.5)
[2] = at 50.0 µM (retest, dose inferred, filed as 5.0)

Row | SMILES | growth inhibition [1] | growth inhibition [2] | growth inhibition (at 50.0 µM)
1 | C/C(=N/NC(=S)N1CCCCC1)c1cccc(/C(C)=N\NC(=S)N2CCCCC2)n1 | -3% | 95% (active) | 88.2% (active)
2 | Cc1cccc2c(Nc3ccc(NS(C)(=O)=O)cc3)c3ccccc3nc12 | -2% | 31% | 39.3%
3 | O=C(OCCCC(C(=O)c1ccccc1)=P(c1ccccc1)(c1ccccc1)c1ccccc1)c1ccccc1 | 50% | 99% (active) | 54.8%
4 | O=c1c2ccccc2sc2c([N+](=O)[O-])ccc(NCCNCCO)c12 | 35% | 98% (active) | 83.3% (active)
5 | O=C1CC(c2ccccc2)C(c2ccccc2)CO1 (configuration not stated) | 74% (active) | 99% (active) | 93.7% (active)
6 | C/C(=N\NC(=S)Nc1ccc(Cl)cc1)c1nc2ncccc2[nH]1 | -1% | 98% (active) | 85.4% (active)
7 | CCCC1=C(c2ccccc2)C(O)(c2ccccc2)C(CCC)C1=O (configuration not stated) | 4% | 47% | 95.8% (active)
8 | CCC(=O)/C(=C\c1ccccc1)C(=O)C(C)CN(C)C (configuration not stated) | 16% | 24% | 51.8%
9 | O=C(Nc1ccccc1)OCCN=C1c2ccccc2CCc2ccccc21 | -22% | 95% (active) | 88.8% (active)
10 | O=C(O)c1c2c(c(O)c3c1CN(C1CCCCC1)CO3)OCN(C1CCCCC1)C2 | 0% | 25% | 83.8% (active)
11 | CCC(C)CNCCCCCNc1cc(OC)cc2cccnc12 (configuration not stated) | 29% | 53% | 70.3% (active)
12 | CS(=O)(=O)OCCN(CCOS(C)(=O)=O)c1ccc(C=Nc2ccc3ccccc3c2)cc1 | 28% | 90% (active) | 95.3% (active)
13 | CC(C)C1=CC2=CC(=O)C3C(C)(C)CCCC3(C)C2=C(O)C1=O (configuration not stated) | 96% (active) | 90% (active) | 87.5% (active)
14 | CCCCCCCCCCCCNCC#N | 5% | 29% | 93% (active)
